In experiment [1] the target is Estrogen receptor beta (Homo sapiens) (UniProt Q92731). The experiment can be described thus: OT_ER_ERbERb_0480: Odyssey Thera (OT) 8-hour HEK293T Protein-Complementation Assay for Estrogen Receptor-beta/-beta Homodimer (AID 2283357).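 Note: active means signal gain over DMSO baseline.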 The method, boiled down:
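Fluorescence gain from complemented reporter fragments on ER-beta LBD homodimer in HEK293T was quantified against DMSO controls after 8 h treatment, fixation in 4% formaldehyde and Draq5 staining.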

Experiment [2] deals with Peroxisome proliferator-activated receptor gamma (Homo sapiens) (UniProt P37231). The experiment in a line: NVS_NR_hPPARg: NovaScreen (NVS) Nuclear Receptor Binding Assay for human Peroxisome Proliferator-activated Receptor gamma (PPARg) (AID 2283370). The method, boiled down: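 Extracted receptor protein, cell-free; compound incubated 2 h then fluorescence polarization read. Baseline: DMSO. Actives from 25 uM duplicate screen re-run across concentrations.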
Chain of Peroxisome proliferator-activated receptor gamma (Homo sapiens) (P37231 whole entry, looked up): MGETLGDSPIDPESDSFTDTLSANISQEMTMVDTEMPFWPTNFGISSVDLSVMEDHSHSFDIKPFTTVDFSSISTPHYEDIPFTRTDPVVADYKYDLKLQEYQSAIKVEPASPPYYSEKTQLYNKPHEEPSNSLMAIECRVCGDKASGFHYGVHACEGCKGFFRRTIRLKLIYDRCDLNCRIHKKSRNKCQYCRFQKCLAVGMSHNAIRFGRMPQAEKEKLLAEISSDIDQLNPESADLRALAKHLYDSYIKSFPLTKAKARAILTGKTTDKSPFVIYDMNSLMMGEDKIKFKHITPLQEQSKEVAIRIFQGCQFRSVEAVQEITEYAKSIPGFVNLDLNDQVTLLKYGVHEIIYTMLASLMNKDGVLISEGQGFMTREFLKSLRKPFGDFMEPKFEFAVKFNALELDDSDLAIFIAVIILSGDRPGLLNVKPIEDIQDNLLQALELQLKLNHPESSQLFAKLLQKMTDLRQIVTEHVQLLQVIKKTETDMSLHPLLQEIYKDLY

In experiment [3] the target is Estrogen receptor beta (Homo sapiens) (UniProt Q92731). The experiment can be described thus: OT_ER_ERbERb_1440: Odyssey Thera (OT) 24-hour HEK293T Protein-Complementation Assay for Estrogen Receptor-beta/-beta Homodimer (AID 2283380).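 Note: fluorescence gain from ER beta LBD homodimer complementation read by laser scanning cytometry; scored as signal increase over DMSO baseline for both agonists and antagonists.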 The method, boiled down:
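HEK293T cells stably expressing human ER-beta LBD (aa 310-547) PCA homodimer pair, dosed 24 h; formaldehyde-fixed, Draq5-stained. Readout: increase in nuclear (agonist) or nuclear plus cytoplasmic (antagonist) fluorescence intensity versus DMSO, gain-of-signal fitting.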

The target of experiment [4] is Estrogen receptor (Homo sapiens) (UniProt P03372). The experiment in a line: OT_ERa_GFPERaERE_0480: Odyssey Thera (OT) 8-hour HeLa Transcription Induction Assay for Estrogen Receptor (AID 2283381; active = hit-call score of the fitted dose curve at least 0.9, where 1 is the maximum; inactive = score below 0.9). The method, boiled down: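 Human cervical HeLa cells were treated for 8 hours, after which ERE-driven GFP induction was measured by fluorescence microscopy; increases over DMSO baseline defined activity.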
Chain of Estrogen receptor (Homo sapiens) (P03372 whole entry, looked up): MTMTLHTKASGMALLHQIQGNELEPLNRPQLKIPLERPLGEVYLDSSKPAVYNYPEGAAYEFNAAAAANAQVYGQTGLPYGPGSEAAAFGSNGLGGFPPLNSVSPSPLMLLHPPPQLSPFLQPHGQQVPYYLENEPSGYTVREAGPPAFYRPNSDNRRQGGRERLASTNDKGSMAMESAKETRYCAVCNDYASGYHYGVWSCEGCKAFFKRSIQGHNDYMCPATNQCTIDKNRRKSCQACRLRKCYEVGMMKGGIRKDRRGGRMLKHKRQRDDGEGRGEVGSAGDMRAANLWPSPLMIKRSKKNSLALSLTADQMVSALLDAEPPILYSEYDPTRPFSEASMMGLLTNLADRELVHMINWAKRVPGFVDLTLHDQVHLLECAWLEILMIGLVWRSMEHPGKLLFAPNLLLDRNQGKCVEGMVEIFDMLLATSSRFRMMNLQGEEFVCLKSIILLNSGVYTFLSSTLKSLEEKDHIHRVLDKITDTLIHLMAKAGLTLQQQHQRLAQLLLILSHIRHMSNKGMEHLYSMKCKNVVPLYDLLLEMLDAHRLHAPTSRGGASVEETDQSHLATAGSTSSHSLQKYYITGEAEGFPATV

Experiment [5] has the same target. The experiment can be described thus: OT_ERa_GFPERaERE_0120: Odyssey Thera (OT) 2-hour HeLa Transcription Induction Assay for Estrogen Receptor (AID 2283382). The method, boiled down:
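Cells (human cervical HeLa) receive compound, incubate 2 hours, then are imaged for fluorescent reporter induction. Images are quantified by high content analysis, and activity is fitted as gain of signal against DMSO.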

Experiment [6] deals with human Thyroid Receptor Alpha (TRa), THRA (gene 7067) (UniProt P10827). The experiment in a line: NVS_NR_hTRa_Antagonist: NovaScreen (NVS) Nuclear Receptor Binding Assay for human Thyroid Receptor Alpha Antagonism (TRa) (AID 2283362).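 Note: activity is loss of signal relative to DMSO baseline.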 The method, boiled down:
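In this biochemical format, receptor protein is dosed with chemical and read after 1 hour via AlphaLISA. Decreases from the DMSO baseline indicate antagonist activity; screening used 25 uM in duplicate before concentration-response confirmation.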

Experiment [7] deals with Norway rat Vesicular Monoamine Transporter (VMAT2), neurotransmitter transporter, Slc18a2 (gene 25549) (UniProt Q01827). The experiment in a line: NVS_TR_rVMAT2: NovaScreen (NVS) Transporter Assay for Norway rat Vesicular Monoamine Transporter (VMAT2), neurotransmitter transporter (AID 2283376).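 Note: actives lower the bound radioligand signal below the DMSO level.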 The method, boiled down:
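Binding endpoint from rat forebrain tissue, cell-free; 1 h incubation; filtered radioligand counted; 25 uM duplicate primary then dose series; DMSO negative control.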

Experiment [8] concerns the target Agonist Androgen Response Element (ARE), AR (gene 367) (UniProt P10275). The experiment can be described thus: OT_AR_ARELUC_AG_1440: Odyssey Thera (OT) 24-hour CHO-K1 Luciferase Assay for Agonist Androgen Response Element (ARE) (AID 2283379). In short, it runs like this: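 Luminescence increase above DMSO, read after a 24 h compound treatment of CHO-K1 cells expressing an androgen response element luciferase reporter, gives the single primary endpoint; concentration-response fitting used the positive direction.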

The target in experiment [9] is human Peroxisome Proliferator-activated Receptor alpha (PPARa), PPARA (gene 5465) (UniProt Q07869). The experiment in a line: NVS_NR_hPPARa: NovaScreen (NVS) Nuclear Receptor Binding Assay for human Peroxisome Proliferator-activated Receptor alpha (PPARa) (AID 2283359).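 Note: activity means loss of TR-FRET signal versus DMSO baseline.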 The method, boiled down: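 One-hour incubation, cell-free extracted protein, TR-FRET binding readout; signal loss vs DMSO scored. Screen: 25 uM duplicates, confirmatory dose series for actives.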

The next experiment concerns the target PGR (gene 5241) (UniProt P06401). The experiment in a line: NVS_NR_hPR: NovaScreen (NVS) Nuclear Receptor Binding Assay for human Progestron Receptor (PR) (AID 2283360).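 Note: active means loss of bound radioligand signal versus DMSO baseline.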 In short, it runs like this:
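T47D-derived receptor preparation, cell-free, with tritiated or iodinated radioligand displacement measured by scintillation 18 h post-dosing. Single 25 uM duplicate screen, then concentration series; signal loss relative to DMSO.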

The target of experiment [10] is human Norepinephrine Transporter (NET), SLC6A2 (gene 6530) (UniProt P23975). The experiment can be described thus: NVS_TR_hNET: NovaScreen (NVS) Transporter Assay for human Norepinephrine Transporter (NET) (AID 2283377).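 Note: cell-free membrane protein extracted from CHO cells expressing human NET; displacement of radioligand from human NET seen as loss of scintillation signal.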 In short, it runs like this:
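In this cell-free binding screen, chemicals at 25 uM (duplicate) compete with a radioligand for CHO-derived human NET over 1 hour, with filter-based radiodetection.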

Experiment [11] addresses mouse Estrogen Receptor alpha (Era), Esr1 (gene 13982) (UniProt P19785). The experiment can be described thus: NVS_NR_mERa: NovaScreen (NVS) Nuclear Receptor Binding Assay for mouse Estrogen Receptor alpha (Era) (AID 2283378).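 Note: hit means loss of bound radioligand signal relative to DMSO.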 The method, boiled down: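 Measurements come from scintillation counting after filtration, taken 18 hours after chemicals were added to a cell-free mouse Era preparation with radioligand. Screening was duplicate at 25 uM, with concurrent positive and negative controls and confirmatory concentration series for actives.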

Experiment [12] concerns rat Norepinephrine Transporter (NET), gene 83511. The experiment can be described thus: NVS_TR_rNET: NovaScreen (NVS) Transporter Assay for rat Norepinephrine Transporter (NET) (AID 2283373). The method, boiled down:
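Competitive radioligand displacement at the rat NET using forebrain membrane preparations, 1 h incubation, filter-based scintillation readout. Primary testing in duplicate at a single 25 uM concentration; confirmed actives retested across concentrations.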

Experiment [13] addresses Nuclear receptor subfamily 1 group I member 2 (Homo sapiens) (UniProt O75469). The experiment in a line: NVS_NR_hPXR: NovaScreen (NVS) Nuclear Receptor Binding Assay for human Pregnane X Receptor (PXR) (AID 2283365).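 Note: a drop in FRET signal versus DMSO baseline means the compound binds.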 In short, it runs like this: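 Read-out: TR-FRET, human PXR, 2 h post-dosing, cell-free. Loss of signal vs DMSO taken as binding activity; 25 uM primary, concentration series secondary.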

Experiment [14] addresses guinea pig Sigma Receptor, Non-selective Binding, SIGMAR1 (gene 100135589) (UniProt Q60492). The experiment in a line: NVS_OR_gSIGMA_NonSelective: NovaScreen (NVS) Nuclear Receptor Binding Assay for guinea pig Sigma Receptor, Non-selective Binding (AID 2283367). In short, it runs like this:
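Test chemicals were screened in duplicate at 25 uM, then in concentration series if active, against radioligand binding to guinea pig brain membranes; filtration and scintillation counting at 1 h measured remaining bound ligand.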

In PubChem BioAssay (EPA / NIEHS) one finds outcome and AC50 data, which are given here for ten molecules.

As a reminder, the AC50 is the midpoint of the concentration-response curve, whichever way the signal moves.

Structures are written as SMILES. Several values for one entry are separate records, joined by “and”; a condition that tells them apart may be missing. Identical values can stand only once. Inconclusive results are not listed. Some structures have more than one record in an assay (separate samples or runs), and their calls can disagree. Activity calls are given as the source filed them. Rule for the calls, unless noted: active = hit-call score of the fitted dose curve at least 0.9, where 1 is the maximum; inconclusive = response in the unintended direction; inactive = score below 0.9.

Chain of Agonist Androgen Response Element (ARE), AR (gene 367) (P10275 whole entry, looked up): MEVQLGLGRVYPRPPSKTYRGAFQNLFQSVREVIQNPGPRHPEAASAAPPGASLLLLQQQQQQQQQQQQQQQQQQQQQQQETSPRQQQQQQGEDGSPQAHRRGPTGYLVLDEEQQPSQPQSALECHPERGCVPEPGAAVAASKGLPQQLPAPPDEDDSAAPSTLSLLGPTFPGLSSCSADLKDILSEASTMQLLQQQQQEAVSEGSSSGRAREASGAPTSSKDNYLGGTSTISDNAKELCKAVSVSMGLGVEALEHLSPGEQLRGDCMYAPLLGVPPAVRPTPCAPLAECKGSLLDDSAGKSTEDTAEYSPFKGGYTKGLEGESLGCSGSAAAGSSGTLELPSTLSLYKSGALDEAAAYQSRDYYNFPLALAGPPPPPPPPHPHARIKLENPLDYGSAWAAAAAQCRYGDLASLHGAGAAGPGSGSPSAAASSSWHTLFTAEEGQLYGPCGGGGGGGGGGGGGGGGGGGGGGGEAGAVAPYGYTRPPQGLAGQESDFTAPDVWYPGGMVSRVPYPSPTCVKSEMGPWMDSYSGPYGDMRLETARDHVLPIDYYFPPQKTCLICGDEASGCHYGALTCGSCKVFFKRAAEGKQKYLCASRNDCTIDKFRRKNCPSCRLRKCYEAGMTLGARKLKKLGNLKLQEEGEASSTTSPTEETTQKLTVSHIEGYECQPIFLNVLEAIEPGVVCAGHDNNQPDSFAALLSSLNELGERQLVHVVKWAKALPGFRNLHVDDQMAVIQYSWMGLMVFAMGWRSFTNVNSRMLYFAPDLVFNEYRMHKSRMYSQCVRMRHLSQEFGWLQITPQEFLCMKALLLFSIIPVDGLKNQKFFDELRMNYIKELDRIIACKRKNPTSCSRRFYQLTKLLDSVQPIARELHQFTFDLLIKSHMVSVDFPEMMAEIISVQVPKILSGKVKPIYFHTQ
Chain of Norway rat Vesicular Monoamine Transporter (VMAT2), neurotransmitter transporter, Slc18a2 (gene 25549) (Q01827 whole entry, looked up): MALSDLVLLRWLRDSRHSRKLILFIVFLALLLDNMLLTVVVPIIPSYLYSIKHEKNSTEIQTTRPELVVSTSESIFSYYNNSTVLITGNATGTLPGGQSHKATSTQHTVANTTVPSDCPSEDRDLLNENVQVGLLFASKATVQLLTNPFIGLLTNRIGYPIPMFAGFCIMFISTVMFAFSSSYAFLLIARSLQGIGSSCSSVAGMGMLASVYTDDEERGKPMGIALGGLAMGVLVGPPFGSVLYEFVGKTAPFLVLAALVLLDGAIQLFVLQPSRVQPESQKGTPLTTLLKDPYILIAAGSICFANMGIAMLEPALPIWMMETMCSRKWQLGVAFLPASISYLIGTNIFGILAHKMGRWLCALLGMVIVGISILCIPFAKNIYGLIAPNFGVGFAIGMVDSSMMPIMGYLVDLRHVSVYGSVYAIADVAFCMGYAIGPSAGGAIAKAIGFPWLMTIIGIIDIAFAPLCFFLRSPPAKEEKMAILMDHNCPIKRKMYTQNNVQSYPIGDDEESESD
Chain of mouse Estrogen Receptor alpha (Era), Esr1 (gene 13982) (P19785 whole entry, looked up): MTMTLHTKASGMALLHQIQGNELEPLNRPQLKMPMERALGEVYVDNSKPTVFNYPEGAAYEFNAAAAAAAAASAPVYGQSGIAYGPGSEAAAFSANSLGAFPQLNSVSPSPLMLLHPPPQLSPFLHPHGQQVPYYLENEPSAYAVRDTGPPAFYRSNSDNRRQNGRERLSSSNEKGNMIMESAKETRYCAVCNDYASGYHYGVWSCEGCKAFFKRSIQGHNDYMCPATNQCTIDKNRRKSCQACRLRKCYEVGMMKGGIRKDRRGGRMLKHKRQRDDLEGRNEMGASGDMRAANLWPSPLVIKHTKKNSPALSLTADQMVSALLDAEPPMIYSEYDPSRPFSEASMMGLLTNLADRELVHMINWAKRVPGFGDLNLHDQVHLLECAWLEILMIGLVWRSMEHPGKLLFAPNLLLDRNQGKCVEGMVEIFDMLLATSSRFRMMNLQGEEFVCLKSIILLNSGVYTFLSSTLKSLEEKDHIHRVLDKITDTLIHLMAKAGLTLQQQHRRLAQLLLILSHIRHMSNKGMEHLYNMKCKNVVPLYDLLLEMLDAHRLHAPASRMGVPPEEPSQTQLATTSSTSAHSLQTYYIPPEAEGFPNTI
Chain of PGR (gene 5241) (P06401 whole entry, looked up): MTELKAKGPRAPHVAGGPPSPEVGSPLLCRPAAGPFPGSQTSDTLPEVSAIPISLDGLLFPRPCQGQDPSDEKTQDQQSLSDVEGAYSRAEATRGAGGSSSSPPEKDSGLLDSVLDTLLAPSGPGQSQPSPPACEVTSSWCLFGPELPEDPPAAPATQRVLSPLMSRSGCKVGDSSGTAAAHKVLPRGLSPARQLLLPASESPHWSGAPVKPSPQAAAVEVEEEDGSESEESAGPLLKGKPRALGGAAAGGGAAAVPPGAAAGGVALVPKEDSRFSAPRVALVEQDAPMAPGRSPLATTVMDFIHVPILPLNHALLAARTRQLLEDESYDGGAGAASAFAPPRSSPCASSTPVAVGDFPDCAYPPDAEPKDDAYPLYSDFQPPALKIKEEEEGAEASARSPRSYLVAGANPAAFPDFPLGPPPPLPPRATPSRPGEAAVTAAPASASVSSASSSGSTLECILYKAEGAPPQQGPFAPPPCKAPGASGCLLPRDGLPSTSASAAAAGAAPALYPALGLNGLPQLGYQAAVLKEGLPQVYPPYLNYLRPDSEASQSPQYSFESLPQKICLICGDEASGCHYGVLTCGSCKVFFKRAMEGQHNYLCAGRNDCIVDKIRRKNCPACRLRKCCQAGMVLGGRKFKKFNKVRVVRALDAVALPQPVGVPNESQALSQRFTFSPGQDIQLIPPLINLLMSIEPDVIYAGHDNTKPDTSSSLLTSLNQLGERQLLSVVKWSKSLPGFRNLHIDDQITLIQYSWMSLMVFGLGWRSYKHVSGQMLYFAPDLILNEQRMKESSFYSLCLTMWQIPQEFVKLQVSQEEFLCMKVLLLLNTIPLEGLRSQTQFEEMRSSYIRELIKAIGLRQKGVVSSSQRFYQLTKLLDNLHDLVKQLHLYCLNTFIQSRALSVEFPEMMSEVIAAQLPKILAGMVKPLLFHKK
Chain of Estrogen receptor beta (Homo sapiens) (Q92731 whole entry, looked up, the tested form may be a part): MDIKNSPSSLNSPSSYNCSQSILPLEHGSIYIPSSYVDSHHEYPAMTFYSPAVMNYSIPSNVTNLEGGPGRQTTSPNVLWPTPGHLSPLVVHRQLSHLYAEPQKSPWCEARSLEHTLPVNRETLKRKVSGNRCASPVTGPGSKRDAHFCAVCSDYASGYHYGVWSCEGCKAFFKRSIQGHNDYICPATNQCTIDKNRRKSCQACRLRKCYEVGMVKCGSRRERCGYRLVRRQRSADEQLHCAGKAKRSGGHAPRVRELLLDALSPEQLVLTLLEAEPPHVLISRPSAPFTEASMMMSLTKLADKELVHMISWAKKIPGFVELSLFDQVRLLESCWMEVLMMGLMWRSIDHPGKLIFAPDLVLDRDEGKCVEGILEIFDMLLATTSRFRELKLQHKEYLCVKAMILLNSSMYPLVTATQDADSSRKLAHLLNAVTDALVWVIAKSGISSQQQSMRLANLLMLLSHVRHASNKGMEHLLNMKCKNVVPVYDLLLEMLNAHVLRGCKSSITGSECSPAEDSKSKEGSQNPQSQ
Chain of Nuclear receptor subfamily 1 group I member 2 (Homo sapiens) (O75469 whole entry, looked up): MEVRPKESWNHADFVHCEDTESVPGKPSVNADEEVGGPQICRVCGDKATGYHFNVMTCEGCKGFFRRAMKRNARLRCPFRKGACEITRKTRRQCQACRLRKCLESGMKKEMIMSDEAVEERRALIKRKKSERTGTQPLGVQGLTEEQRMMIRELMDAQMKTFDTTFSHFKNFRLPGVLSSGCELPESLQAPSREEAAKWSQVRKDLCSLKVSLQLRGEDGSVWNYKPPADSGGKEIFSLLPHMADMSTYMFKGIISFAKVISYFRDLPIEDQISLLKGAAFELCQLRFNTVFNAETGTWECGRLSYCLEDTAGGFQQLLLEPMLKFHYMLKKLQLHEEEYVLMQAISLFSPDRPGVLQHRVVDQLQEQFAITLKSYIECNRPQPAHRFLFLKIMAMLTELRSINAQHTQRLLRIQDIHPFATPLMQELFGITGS

`CCNc1nc(Cl)nc(NCC)n1`: the molecule was called inactive in experiment [1], in experiment [2], in experiment [3], in experiment [4] and in experiment [5].

With `C#CCOS(=O)OC1CCCCC1Oc1ccc(C(C)(C)C)cc1` (centres undefined), the molecule was called inactive in experiment [1], in [6], in experiment [2], in [3], in experiment [4] and in experiment [5].

For the molecule `CCCCC(CC)COC(=O)c1ccccc1C(=O)OCC(CC)CCCC` (centres undefined), the result in experiment [1], in experiment [6], in experiment [2], in [7], in [3] and in experiment [4] was inactive. Also, in experiment [5], the outcome was inactive.

As to `Cc1ccc(-c2c(Cl)nc(C#N)n2S(=O)(=O)N(C)C)cc1`, the call in experiment [1], in experiment [2], in [8], in experiment [3], in experiment [4] and in experiment [5] was inactive.

Turning to `CCCCNC(=O)OCC#CI`, the result (in [1]; with PGR (gene 5241); in experiment [6]; in experiment [2]; in experiment [11]; in experiment [3]) was inactive. The AC50 in experiment [9] is 6.55 µM (active); in [7], 1.59 µM (active) and 4.96 µM (active); in [10], 9.04 µM (active) and 9.55 µM (active); in experiment [4], 86.8 µM (active); in experiment [5], 12.1 µM (active).

On to `CCNc1nc(Cl)nc(NC(C)C)n1`, for which the result (in experiment [1]; with PGR (gene 5241); in [6]; in [2]; in [11]; in [3]) was inactive. For the same molecule, the result in experiment [4] and in [5] was inactive. The results for the AC50 in [11] and in [5] were 6.81 µM (active) and 3.42 µM (active), respectively.

On to `CC(C)Oc1cc(-n2nc(C(C)(C)C)oc2=O)c(Cl)cc1Cl`, for which the molecule was called inactive (in experiment [1]; in the experiment with PGR (gene 5241); in experiment [8]; in [3]; in experiment [4]; in [5]).

As to `CCCCNC(=O)n1c(NC(=O)OC)nc2ccccc21`, the outcome in experiment [1], in experiment [12], in experiment [8], in experiment [3], in [4] and in experiment [5] was inactive.

Regarding `Oc1ccccc1-c1ccccc1`, the AC50 is 57.5 µM (active) in experiment [1], 15.7 µM (active) in experiment [13] and 15 µM (active) in experiment [10]. The result in [1], in experiment [9], in experiment [6], in experiment [2], in experiment [12] and in [3] was inactive. Also, the molecule was called inactive in [4] and in [5].

As to `CNC(=S)S`, the molecule was classed as inactive in experiment [1], in experiment [13], in experiment [14], in experiment [3], in experiment [4] and in [5].
